Shown are actives, neighbours in structure and some others; about 1.9% of the full set was active somewhere.
PME-1 inh – PME-1 inhibitors via competitive probe labeling, primary screen, biochemical, fluorescence polarization, FP-Rh probe, HTS | Protein phosphatase methylesterase 1 (Homo sapiens), Q9Y570 | recombinant PME-1 | inhibition, % at 5.9 µM | 0.53% of 320,000 active | AID 2130, 2009;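 active = inhibition above the campaign mean of all compounds plus 3 SD, cut at about 26% in these data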;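 note: competitive labeling of PME-1 active site by serine hydrolase directed probe; 0% = PME-1 with DMSO and 100% = wells lacking PME-1 enzyme; inhibitors block probe labeling so polarization falls and inhibition rises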
LYPLA1 inh – LYPLA1 inhibitors, primary screen, counter-screen for PME1 inhibitor project, biochemical, fluorescence polarization, FP-Rh probe ABPP; inhibition, % at 5.9 µM; 0.16% of 320,000 active; Acyl-protein thioesterase 1 (Homo sapiens), O75608; AID 2174, 2009; recombinant LYPLA1;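 active = inhibition above the mean of all tested compounds plus 3 SD, set per campaign, cut at about 14% in these data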;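 note: inhibitors block serine hydrolase probe labeling of LYPLA1 so polarization falls; 0% = enzyme with DMSO and 100% = wells lacking LYPLA1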
Target sequence (O75608 whole entry, looked up): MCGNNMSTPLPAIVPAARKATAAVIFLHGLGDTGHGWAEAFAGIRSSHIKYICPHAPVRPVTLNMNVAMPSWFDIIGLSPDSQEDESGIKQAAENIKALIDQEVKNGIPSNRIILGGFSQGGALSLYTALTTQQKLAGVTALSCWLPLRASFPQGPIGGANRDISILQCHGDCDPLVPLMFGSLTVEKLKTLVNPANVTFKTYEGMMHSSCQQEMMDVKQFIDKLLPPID
GSTO1 counter – inhibitors of recombinant GSTO1, primary screen, counter-screen for RBBP9 inhibitor project, biochemical, fluorescence polarization; 1.1% of 300,000 active; inhibition, % at 5.96 µM; Glutathione S-transferase omega-1 (Homo sapiens), P78417; activity-based probe fluorescence polarization;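 active = inhibition above the campaign mean inhibition plus 3 SD, cut at about 35% in these data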;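 note: 0% = GSTO1-1 with DMSO and 100% = wells lacking GSTO1-1 enzyme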
Target sequence (P78417 whole entry, looked up): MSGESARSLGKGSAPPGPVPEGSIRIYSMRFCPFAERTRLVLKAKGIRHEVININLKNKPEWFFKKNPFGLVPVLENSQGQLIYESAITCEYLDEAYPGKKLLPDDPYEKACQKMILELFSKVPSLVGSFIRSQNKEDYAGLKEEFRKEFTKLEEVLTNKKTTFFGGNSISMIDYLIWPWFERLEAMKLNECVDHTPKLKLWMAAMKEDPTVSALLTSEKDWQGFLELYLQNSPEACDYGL
PREPL inhibitor – PREPL enzyme inhibitors, primary screen, biochemical, fluorescence polarization; Prolyl endopeptidase-like (Homo sapiens), Q4J6C6; 0.68% of 320,000 active; recombinant PREPL, fluorescence polarization activity-based probe; inhibition, % at 5.96 µM; AID 2751, 2010; in the data active = inhibition above about 43%;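 note: 0% = enzyme with DMSO and 100% = wells lacking enzyme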
LYPLA2 counter – LYPLA2 inhibitors, primary screen, counter-screen for PME1 inhibitor project, biochemical, fluorescence polarization, FP-Rh probe ABPP; AID 2177, 2009; recombinant LYPLA2; Acyl-protein thioesterase 2 (Homo sapiens), O95372; 0.38% of 320,000 active; inhibition, % at 5.9 µM;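 active = inhibition above the screen-wide mean plus 3 SD, limit set per campaign, cut at about 26% in these data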;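 note: 0% = LYPLA2 with DMSO and 100% = wells lacking LYPLA2 enzyme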
Fam108B counter – mouse Fam108B serine hydrolase inhibitors, primary screen, counter-screen for RBBP9 inhibitor project, biochemical, fluorescence polarization. inhibition, % at 9.51 µM. recombinant Fam108B, FP-Rh probe fluorescence polarization. 0.33% of 300,000 active. AID 1947, 2009;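 active = inhibition above the screen mean inhibition plus 3 SD, computed separately per campaign, cut at about 18% in these data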;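 note: inhibitors lower polarization as less probe binds the enzyme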
GSTO1 confirm – GSTO1 inhibitor hit confirmation, counter-screen for RBBP9 inhibitor project, biochemical, fluorescence polarization, triplicate. shares compounds with GSTO1 counter. recombinant GSTO1, probe fluorescence polarization. inhibition, % at 5.96 µM. 54% of 2,400 active;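 active = inhibition above the primary screen's cutoff, its mean inhibition plus 3 SD, cut at about 35% in these data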;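 note: loss of polarization as inhibitors block binding of rhodamine sulfonate ester activity probe; 0% = GSTO1 with DMSO and 100% = wells lacking GSTO1 enzyme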
GSTO1 ABPP inh – inhibitors of purified human GSTO1, late-stage follow-up, biochemical, gel ABPP, SE-Rh probe, percent inhibition; shares compounds with GSTO1 counter; recombinant GSTO1, gel ABPP SE-Rh probe fluorescence; inhibition, % at 1 µM; 30% of 130 active;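 active = inhibition of the enzyme GSTO1 above about 75%, limit read from the data; inactive = inhibition below that limit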
An asterisk follows results filed as active; nt = no result shown.

SMILES	PME-1 inh	LYPLA1 inh	GSTO1 counter	PREPL inhibitor	LYPLA2 counter	Fam108B counter	GSTO1 confirm	others
COc1ccc(-n2nc(C(=O)NCC(=O)N3CCCCC3)c3ccccc3c2=O)c(OC)c1	1	-2	0	11	0	4	nt
O=C(c1ccccc1)c1coc2c1C(=O)c1ccccc1C2=O	6	-1	60*	17	4	7	39*
Cc1nn(Cc2ccc(Cl)cc2Cl)c(C)c1NC(=O)CCl	2	3	97*	15	-1	-3	97*
O=[N+]([O-])c1ccc(O)c(/C=N/Nc2nn[nH]n2)c1	4	6	47*	3	13	0	9
CC(C)(C)OC(=O)N1CCC(NC(=O)c2[nH]cnc2C(=O)Nc2ccon2)CC1	2	3	nt	0	3	nt	nt
O=C(Nc1cnccn1)Nc1ccc(Cl)cc1Cl	0	0	-4	13	2	-2	nt
O=C(Cn1cc(C(F)(F)F)ccc1=O)NCC1CCCO1 (stereo not given)	-4	0	nt	2	-6	nt	nt
N#Cc1sc2nc(-c3ccccc3)cc(-c3ccco3)c2c1N	16	-6	66*	34	2	11	78*
CCc1cc2c(COC(=O)CCNS(=O)(=O)c3cccc(C(F)(F)F)c3)cc(=O)oc2cc1O	-2	-6	nt	6	1	nt	nt
CCN(CC)c1ccc(/C=C2\C(=O)N(c3nnc(C)c(=O)[nH]3)N=C2C)cc1	-7	0	40*	-7	0	3	14
Cc1oc2c(c1C(=O)NCc1cccnc1)C(=O)c1ccccc1C2=O	1	-1	60*	19	3	1	48*
Cc1ccc(SC/C(O)=C(\C#N)c2nc3ccccc3s2)cc1	6	3	49*	-2	-3	10	48*
COc1ccc(CNC(=O)c2c(C)oc3c2C(=O)c2ccccc2C3=O)cc1	4	0	53*	29	-2	3	35*
CC(CNc1ccccc1O)C(=O)O (stereo not given)	-4	-6	45*	3	2	2	7
O=S(=O)(Nc1ccccc1Cl)c1ccc(F)cc1	5	0	3	1	5	-6	nt
COc1cccc(CC(=O)OCC(=O)N(C)CC(=O)Nc2ccc(Cl)c(C(F)(F)F)c2)c1	1	-8	-10	-1	-12	-5	nt
Cc1c(NS(=O)(=O)c2cc(C(=O)NCc3cccnc3)ccc2Cl)c(=O)n(-c2ccccc2)n1C	nt	nt	nt	11	nt	nt	nt
CC1CC(C)CN(c2ccc(-n3cnnn3)cc2[N+](=O)[O-])C1 (stereo not given)	-3	5	0	26	4	-1	nt
Nc1scc2c(C(=O)N/N=C/c3ccc(Cl)cc3)nn(-c3ccccc3)c(=O)c12	21	-8	45*	18	1	15	1
COc1ccccc1N(C)S(=O)(=O)c1ccc(C(=O)N(C)Cc2ccc(Cl)s2)cc1	3	3	nt	-3	8	nt	nt
CC(=O)c1ccc(OCCCC(=O)Nc2nnc(C3CC3)s2)cc1	nt	nt	nt	5	nt	nt	nt
